In PubChem BioAssay (NCATS):
“And” between values parts separate entries of the source, which are not always exact repeats. Equal values may be shown once. Results filed as inconclusive are left out. The source made the active and inactive calls. The call rests on the fitted dose curve; in most records, active means well fitted curve in the direction sought with a large enough effect; inconclusive means small, poorly fitted or top-dose-only effect, or another doubt; inactive means no such curve, though single readings can be large; an effect the other way counts as inactive or inconclusive. Where a SMILES comes first, the peptide text is derived from it. The star is where a group is joined. AFC = O=c1cc(C(F)(F)F)c2ccc(N*)cc2o1

Assays:
[1] = tested on: CRL-7250; assay: Cytotoxic Profiling of Annotated Libraries Using Quantitative High-Throughput Screening (AID 1296008); conditions: Five cell lines viability, CellTiter-Glo ATP luminescence, 48-72 h; max response: stronger effect = lower value; further: nearly all actives have a fitted effect of over 60% in size; on max response: on the % scale 0 is the no-effect control and ±100 the full control effect
Summary of the method: (§1)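 Cells exposed to compounds for 48 or 72 hr at 37 degrees Celsius. Viability read as ATP-coupled luminescence with CellTiter-Glo after 10 min at room temperature.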

[2] = tested on: HEK293; assay: as above; conditions: Five cell lines viability, CellTiter-Glo ATP luminescence, 48-72 h; max response: stronger effect = lower value
Summary of the method: as §1

[3] = tested on: HaCat; assay: as above; conditions: Five cell lines viability, CellTiter-Glo ATP luminescence, 48-72 h; max response: stronger effect = lower value
Summary of the method: as §1

[4] = tested on: KB-3-1; assay: as above; conditions: Five cell lines viability, CellTiter-Glo ATP luminescence, 48-72 h; max response: stronger effect = lower value
Summary of the method: as §1

[5] = tested on: NIH3T3; assay: as above; conditions: Five cell lines viability, CellTiter-Glo ATP luminescence, 48-72 h; max response: stronger effect = lower value
Summary of the method: as §1

[6] = tested on: HEK293T; assay: qHTS assay to identify novel small-molecules to repurpose for Merkel cell carcinoma treatment (AID 1296009); conditions: MCC and control cell lines, CellTiter-Glo viability, 72 h; series mostly up to 44.8 µM; further: nearly all actives have a fitted effect of over 60% in size
Summary of the method: (§2)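 Cells were incubated with compound for 72 hr at 37 degree celsius before CellTiter-Glo addition. Luminescence was normalized with no-cell wells as full cytotoxicity and DMSO as baseline.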

[7] = tested on: C33A; assay: Primary qHTS to identify gynecologic anti-cancer compounds using libraries of approved drugs and bioactive compounds (AID 1345084); conditions: Gynecologic cancer cell panel viability, ATPlite luminescence, 48 h; series mostly up to 57.5 µM; further: on the % scale 0 is the no-effect control and ±100 the full control effect; nearly all actives have a fitted effect of over 55% in size
Summary of the method: (§3)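 Cells, 1,000 per well, plated 16 h, then exposed 48 h at 37 C to compounds. Viability by ATPlite luminescence after 15 min at room temperature.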

[8] = tested on: CAOV3; assay: as above; conditions: Gynecologic cancer cell panel viability, ATPlite luminescence, 48 h; series mostly up to 57.5 µM
Summary of the method: as §3

[9] = tested on: CASKI; assay: as above; conditions: Gynecologic cancer cell panel viability, ATPlite luminescence, 48 h; series mostly up to 57.5 µM
Summary of the method: as §3

[10] = tested on: Es-2; assay: as above; conditions: Gynecologic cancer cell panel viability, ATPlite luminescence, 48 h; series mostly up to 57.5 µM
Summary of the method: as §3

[11] = tested on: HeLa; assay: as above; conditions: Gynecologic cancer cell panel viability, ATPlite luminescence, 48 h; series mostly up to 57.5 µM
Summary of the method: as §3

[12] = tested on: NIH3T3; assay: qHTS assay to identify novel small-molecules to repurpose for Merkel cell carcinoma treatment (AID 1296009); conditions: MCC and control cell lines, CellTiter-Glo viability, 72 h; at 44.8 µM (top of the series) unless noted; further: nearly all actives have a fitted effect of over 60% in size
Summary of the method: as §2

CN1C(=O)c2ccccc2-n2c(nc3ccccc3c2=O)/C1=C/c1ccccc1
inactive: outcome [1] | outcome [2] | max response [3] -6.39% | outcome [4] | max response [5] 3.9% | Potency [6] | Potency [7] | Potency [8] | Potency [9] | Potency [10] | Potency [11]

COc1ccccc1CC(C(=O)O)N(C)C(=O)c1ccccc1 (stereo unspecified)
inactive: max response [1] 0.437% | outcome [2] | max response [3] 1.79% | max response [4] 2.61% | max response [5] -9.18% | Potency [6] | Potency [7] | Potency [8] | Potency [9] | Potency [10] | Potency [11]

CC(c1c[nH]c2ccccc12)C(O)C(=O)O (stereo unspecified)
inactive: max response [1] -1.71% | outcome [2] | max response [3] -10.2% | outcome [4] | max response [5] 3.62% | Potency [6] | Potency [7] | Potency [8] | Potency [9] | Potency [10] | Potency [11]

C[C@H]1CC[C@@]2(OC1)O[C@H]1CC3C4CC=C5C[C@H](O)C[C@@H](O[C@@H]6O[C@@H](C)[C@H](O)[C@@H](O)[C@H]6O[C@@H]6O[C@@H](C)[C@H](O)[C@@H](O)[C@H]6O)[C@]5(C)C4CC[C@]3(C)[C@H]1[C@@H]2C (stereo partly specified)
inactive: max response [1] -7.49% | outcome [2] | max response [3] -9.03% | outcome [4] | max response [5] 0.342% | Potency [6] | Potency [7] | Potency [8] | Potency [9] | Potency [10] | Potency [11]

C/C(=C/CCC(CO)C1CCC2(C)C3CCC4C(C)(C)C(OC5OC(CO)C(O)C(O)C5O)CC(O)C45CC35CCC12C)COC1OC(CO)C(O)C(O)C1O (stereo unspecified)
inactive: outcome [1] | outcome [2] | max response [3] -8.45% | max response [4] -1.63% | max response [5] 0.608% | Potency [6] | Potency [7] | Potency [8] | Potency [9] | Potency [10] | Potency [11]

Cc1cc(C)c(S(=O)(=O)N(Cc2ccc(-c3cccc(S(C)(=O)=O)c3)cc2)Cc2ccc(C(F)(F)F)o2)c(C)c1
inactive: max response [1] -5.2% | outcome [2] | max response [3] 2.94% | max response [4] -6.43% | outcome [5] | Potency [6] | Potency [7] | Potency [9] | Potency [10] | Potency [11]

CC(C)C(=O)c1cn(CC(=O)COc2ccc(Oc3ccccc3)cc2)c2ccc(C(=O)O)cc12
inactive: max response [1] 3.02% | outcome [2] | max response [3] -4.02% | max response [4] -0.497% | max response [5] -1.24% | Potency [6] | Potency [7] | Potency [8] | Potency [9] | Potency [10] | Potency [11]

CC(=O)OC[C@@]12[C@@H](OC(C)=O)C[C@@H](C)[C@](C)([C@@H]3C[C@H]4C=CO[C@H]4O3)[C@H]1CCC[C@]21CO1
inactive: max response [1] 0.841% | outcome [2] | max response [3] 2.97% | outcome [4] | max response [5] -2.5% | Potency [6] | Potency [7] | Potency [8] | Potency [9] | Potency [10] | Potency [11]

C=C1CC[C@@H]2[C@](C)(CC[C@H](O)[C@@]2(C)CCC=C(C)C)[C@@H]1Cc1c[nH]c2ccccc12
inactive: max response [1] -8.3% | outcome [2] | max response [3] -2.84% | max response [4] 1.09% | outcome [5] | Potency [6] | Potency [7] | Potency [9] | Potency [10] | Potency [11]

COC1CC(=O)C23C(=O)NC(CC(C)C)C2C(C)C(C)=CC3/C=C(\C)CCC1O (stereo unspecified)
inactive: outcome [1] | outcome [2] | max response [3] -17.4% | max response [4] 0.905% | max response [5] -0.706% | Potency [6] | Potency [7] | Potency [8] | Potency [9] | Potency [10] | Potency [11]

C[C@@H]1O[C@@H](O[C@H]2[C@H](O)[C@@H](O)[C@H](OC[C@H]3O[C@@H](OC(=O)[C@]45CCC(C)(C)C[C@H]4C4=CCC6[C@@]7(C)C[C@H](O)[C@H](O[C@@H]8O[C@H](CO)[C@@H](O)[C@H](O)[C@H]8O)[C@@](C)(C(=O)O)C7CC[C@@]6(C)[C@]4(C)CC5)[C@H](O[C@@H]4O[C@H](CO)[C@@H](O)[C@H](O)[C@H]4O)[C@@H](O)[C@@H]3O)O[C@@H]2CO)[C@H](O)[C@H](O)[C@H]1O (stereo partly specified)
inactive: max response [1] 2.51% | outcome [2] | max response [3] 4.68% | max response [4] 7.15% | max response [5] 3.41% | outcome [6] inactive [at 9.27 µM] | activity change, negative = cytotoxicity [7] 4.28% [at 6.55 µM] | activity change, negative = cytotoxicity [8] 11.2% [at 6.55 µM] | activity change, negative = cytotoxicity [9] 9.67% [at 6.55 µM] | activity change, negative = cytotoxicity [10] 9.17% [at 6.55 µM] | activity change, negative = cytotoxicity [11] 0.162% [at 6.55 µM]

CC(=O)N[C@@H](CC(C)C)C(=O)N[C@@H](CCC(=O)O)C(=O)N[C@@H](CCC(=O)O)C(=O)N[C@@H](CC(=O)O)C(=O)Nc1ccc2c(C(F)(F)F)cc(=O)oc2c1 (Ac-LEED-{AFC})
inactive: max response [1] -4.37% | outcome [2] | max response [3] -31% | max response [4] 0.179% | max response [5] 1.1% | Potency [6] | Potency [7] | Potency [8] | Potency [9] | Potency [10] | Potency [11]

CCC[C@@H]1C[C@@H](C(=O)N[C@@H]([C@H]2O[C@H](SC)[C@H](OP(=O)(O)O)[C@@H](O)[C@H]2O)[C@H](C)Cl)N(C)C1
inactive: max response [1] -7.94% | max response [2] -4.58% | max response [3] 4.98% | max response [4] -22.3% and -12.7% and 0.837% | outcome [5] | outcome [12] inactive [at 17.4 µM] | Potency [7] | Potency [8] | Potency [9] | Potency [10] | Potency [11]
